“And” between values parts separate entries of the source, which are not always exact repeats. Identical values can stand only once. Records with an inconclusive call do not appear. Entries that show only a call come without a potency. The source made the active and inactive calls. Calls come from the whole dose curve; as a rule, active = well fitted curve in the direction sought with a large enough effect; inconclusive = small, poorly fitted or top-dose-only effect, or another doubt; inactive = no such curve, though single readings can be large; an effect the other way counts as inactive or inconclusive.

The nature of the first experiment: qHTS of pediatric cancer cell lines to identify multiple opportunities for drug repurposing: Primary screen for RD cells (AID 1347104). Note: nearly all actives have a fitted effect of over 55% in size. Note: potency is the fitted concentration of half-maximal effect. The note with it: RD rhabdomyosarcoma viability, CellTiter-Glo luminescence, 48 h; series mostly up to 46 µM. Summed up: (§1)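 CRCs from 8- or 11-point titrations (lowest final 0.59 nM NPC, 0.78 nM MIPE). Cell viability: CellTiter-Glo after 48 h incubation, 15 min room-temperature development, luminescence imaging.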
(In qHTS, concentration-response curves come from the screen itself.)
In the case of `CC[C@H]1C[C@H]2[C@@H]3CCC4=CC(=O)CC[C@@H]4[C@H]3CC[C@]2(C)[C@H]1O`, the Potency result was “inactive”.

Regarding `C[C@@H]1C[C@@H]([C@H](O)CC2CC(=O)NC(=O)C2)C(=O)[C@@H](C)C1`, the Potency is 473 nM (active) and 235 nM (active). Same read-out and setting: next, `CCN(CC)CCOC(=O)C(C)(c1ccccc1)c1ccccc1`: “inactive”. The same measure, in the same setting: next, `CCOC(=O)C(c1c(O)c2ccccc2oc1=O)c1c(O)c2ccccc2oc1=O`: “inactive”.

For `C[C@H]1CNCCc2ccc(Cl)cc21`, the Potency entry is “inactive”. The same measure, in the same setting: then `C[C@@H]1CN(C2CCC(C#N)(c3ccc(F)cc3)CC2)CC[C@]1(C(=O)O)c1ccccc1` (some centres not stated), with “inactive”. In the case of `CC1N=C(N)OC1c1ccccc1` (configuration not stated), the Potency result is “inactive”. For the compound `C1CN2CCC1CC2`, the Potency result is “inactive”. Still for that read-out and setting: then `CC1COC2(c3ccccc3Cl)c3cc(Cl)ccc3NC(=O)CN12` (configuration not stated), with “inactive”; and `CCOC(=O)c1ncn2c1CN(C)C(=O)c1c(I)cccc1-2`, with “inactive”.

For the compound `CCC(OC(C)=O)C(CC(C)NC)(c1ccccc1)c1ccccc1` (configuration not stated), the Potency is 27.6 µM (active). Still for that read-out and setting: next, `Sc1ccccc1Cl`: “inactive”; `CC[n+]1c(-c2ccccc2)c2cc(N)ccc2c2ccc(N)cc21`: 13.3 µM (active). With `COc1ccc2c(C(=O)c3ccc(Cl)cc3)c(C)n(CC(=O)O)c2c1`, the Potency entry was “inactive”.

Regarding `CCN(CC)Cc1nccn1-c1ccc([N+](=O)[O-])cc1C(=O)c1ccccc1Cl`, the Potency result is “inactive”.

The next experiment is described as follows: qHTS of pediatric cancer cell lines to identify multiple opportunities for drug repurposing: Primary screen for MG 63 (6-TG R) cells (AID 1347105). Note: nearly all actives have a fitted effect of over 50% in size. The note with it: MG 63 (6-TG R) viability, CellTiter-Glo, 48 h; series mostly up to 46 µM. Summed up: as §1
On to `CC(=O)OC1(c2ccccc2)CCN(CCc2ccccc2)CC1`, for which the Potency entry is “inactive”. Regarding `CCNc1nc(Cl)nc(NCC)n1`, the Potency entry was “inactive”.

In the case of `COc1ccc(C(=O)N2CCCC2=O)cc1`, the Potency result is “inactive”. Consider `CNC(C)Cc1ccc2c(c1)OCO2` (configuration not stated), for which the Potency entry is “inactive”.

On to `ClCc1cccc(Cl)c1`, for which the Potency result was “inactive”. Turning to `COP(=S)(OC)Oc1ccc(Sc2ccc(OP(=S)(OC)OC)cc2)cc1`, the Potency result is “inactive”. Turning to `CN1C(=O)[C@@H](NC(=O)c2cc3ccccc3[nH]2)N=C(c2ccccc2)c2ccccc21`, the Potency entry is “inactive”. On the same count and under the same terms, then `CC[C@H]1C[C@H]2[C@@H]3CCC4=CC(=O)CC[C@@H]4[C@H]3CC[C@]2(C)[C@H]1O`, with “inactive”.

For the compound `CCN(CC)CCOC(=O)C(C)(c1ccccc1)c1ccccc1`, the Potency result was “inactive”. On the same count and under the same terms, next, `CCOC(=O)C(c1c(O)c2ccccc2oc1=O)c1c(O)c2ccccc2oc1=O`: “inactive”; `C[C@H]1CNCCc2ccc(Cl)cc21`: “inactive”; `CC(C)C(Br)C(=O)NC(N)=O` (configuration not stated): “inactive”. On to `CCS(=O)(=O)C(C)(C)S(=O)(=O)CC`, for which the Potency entry was “inactive”. Take `C[C@@H]1CN(C2CCC(C#N)(c3ccc(F)cc3)CC2)CC[C@]1(C(=O)O)c1ccccc1` (some centres not stated): the Potency result is “inactive”. The same measure, in the same setting: next, `NCc1cccnc1`: “inactive”; `CC(C)(O)C(Cl)(Cl)Cl`: “inactive”.

With `Oc1ccc2[nH]cc(CCCCN3CC=C(c4ccccc4)CC3)c2c1`, the Potency entry was “inactive”. With `CCO[C@H]1O[C@@H]2OC3(C)CC[C@H]4[C@H](C)CC[C@@H]([C@H]1C)[C@@]24OO3`, the Potency result is “inactive”. With `C1CN2CCC1CC2`, the Potency entry was “inactive”.

On to `COP(=O)(OC)OC=C(Cl)Cl`, for which the Potency result was “inactive”. Still for that read-out and setting: then `CC(Cc1ccc2c(c1)OCO2)NO` (configuration not stated), with “inactive”. On the same count and under the same terms, next, `COCC(=O)N(c1c(C)cccc1C)C(C)C(=O)OC` (configuration not stated): “inactive”. Take `CC1COC2(c3ccccc3Cl)c3cc(Cl)ccc3NC(=O)CN12` (configuration not stated): the Potency entry is “inactive”. Still for that read-out and setting: then `CCOC(=O)c1ncn2c1CN(C)C(=O)c1c(I)cccc1-2`, with “inactive”; and `Sc1ccccc1Cl`, with “inactive”. For `CCN(CC)C(C)C(=O)c1ccccc1` (configuration not stated), the Potency entry was “inactive”. Same read-out and setting: then `NC(=O)OCCCc1ccccc1`, with “inactive”; and `CCN(CC)Cc1nccn1-c1ccc([N+](=O)[O-])cc1C(=O)c1ccccc1Cl`, with “inactive”; and `O=C1NCN(c2ccccc2)C12CCN(CCCOc1ccc(F)cc1)CC2`, with “inactive”. Still for that read-out and setting: next, `C[C@]12Cc3nonc3C[C@@H]1CC[C@@H]1[C@@H]2CC[C@@]2(C)[C@H]1CC[C@]2(C)O`: “inactive”.

Another experiment can be described thus: qHTS of pediatric cancer cell lines to identify multiple opportunities for drug repurposing: Primary screen for control Hh wild type fibroblast cells (AID 1347106).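 Note: a drop in luminescence marks cytotoxicity and a rise apparent proliferation; nearly all actives have a fitted effect of over 55% in size.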 The note with it: Hh wild-type fibroblast viability, CellTiter-Glo luminescence, 48 h; series mostly up to 46 µM. Summed up: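 Viability after 48 h compound treatment at 37C, 500-1,000 cells/well, read as ATP luminescence with CellTiter-Glo. Primary screens used 11-point (MIPE, 0.78 nM-46 µM) or 8-point (NPC, 0.59 nM-46 µM) final concentrations; follow-up screens used 11-point dilutions.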
With `CC(=O)OC1(c2ccccc2)CCN(CCc2ccccc2)CC1`, the Potency result is “inactive”. Regarding `CCNc1nc(Cl)nc(NCC)n1`, the Potency result is “inactive”.

For `COc1ccc(C(=O)N2CCCC2=O)cc1`, the Potency result is “inactive”. On the same count and under the same terms, then `CNC(C)Cc1ccc2c(c1)OCO2` (configuration not stated), with “inactive”; and `ClCc1cccc(Cl)c1`, with “inactive”; and `CC(CC(C#N)(c1ccccc1)c1ccccc1)N(C)C` (configuration not stated), with “inactive”.

Consider `Cc1nnc2n1-c1sc(CCc3ccc(CC(C)C)cc3)cc1C(c1ccccc1Cl)=NC2C` (configuration not stated), for which the Potency result is “inactive”. Still for that read-out and setting: then `C[C@@H]1C[C@@H]([C@H](O)CC2CC(=O)NC(=O)C2)C(=O)[C@@H](C)C1`, with “inactive”; and `CCN(CC)CCOC(=O)C(C)(c1ccccc1)c1ccccc1`, with “inactive”.

As for `CCOC(=O)C(c1c(O)c2ccccc2oc1=O)c1c(O)c2ccccc2oc1=O`, the Potency result was “inactive”. On the same count and under the same terms, then `C[C@H]1CNCCc2ccc(Cl)cc21`, with “inactive”; and `CC(C)C(Br)C(=O)NC(N)=O` (configuration not stated), with “inactive”.

As to `CCS(=O)(=O)C(C)(C)S(=O)(=O)CC`, the Potency result is “inactive”. Same read-out and setting: then `C[C@@H]1CN(C2CCC(C#N)(c3ccc(F)cc3)CC2)CC[C@]1(C(=O)O)c1ccccc1` (some centres not stated), with “inactive”; and `NCc1cccnc1`, with “inactive”. `CC(C)(O)C(Cl)(Cl)Cl`: the Potency result was “inactive”. On the same count and under the same terms, then `CC[C@H](O)C(C[C@H](C)N(C)C)(c1ccccc1)c1ccccc1`, with “inactive”.

For `Oc1ccc2[nH]cc(CCCCN3CC=C(c4ccccc4)CC3)c2c1`, the Potency result is “inactive”. Same read-out and setting: next, `CCO[C@H]1O[C@@H]2OC3(C)CC[C@H]4[C@H](C)CC[C@@H]([C@H]1C)[C@@]24OO3`: “inactive”; `C1CN2CCC1CC2`: “inactive”. On the same count and under the same terms, then `COP(=O)(OC)OC=C(Cl)Cl`, with “inactive”; and `CC(Cc1ccc2c(c1)OCO2)NO` (configuration not stated), with “inactive”. For the compound `COCC(=O)N(c1c(C)cccc1C)C(C)C(=O)OC` (configuration not stated), the Potency result is “inactive”. Same read-out and setting: next, `CC1COC2(c3ccccc3Cl)c3cc(Cl)ccc3NC(=O)CN12` (configuration not stated): “inactive”; `CCOC(=O)c1ncn2c1CN(C)C(=O)c1c(I)cccc1-2`: “inactive”; `CCC(OC(C)=O)C(CC(C)NC)(c1ccccc1)c1ccccc1` (configuration not stated): “inactive”. Still for that read-out and setting: then `Sc1ccccc1Cl`, with “inactive”; and `CCN(CC)C(C)C(=O)c1ccccc1` (configuration not stated), with “inactive”; and `COc1ccc2c(C(=O)c3ccc(Cl)cc3)c(C)n(CC(=O)O)c2c1`, with “inactive”. Still for that read-out and setting: then `NC(=O)OCCCc1ccccc1`, with “inactive”. Regarding `CCN(CC)Cc1nccn1-c1ccc([N+](=O)[O-])cc1C(=O)c1ccccc1Cl`, the Potency result is “inactive”. On to `C[C@H](CN1CCOCC1)C(C(=O)N1CCCC1)(c1ccccc1)c1ccccc1`, for which the Potency result is “inactive”.

These data come from PubChem BioAssay (NCATS).
